HCMV antiviral – inhibitors of human cytomegalovirus | HFF cells, HCMV-luciferase reporter, 72 h; active compounds read low | activity change, negative = inhibition, % at 57.5 µM | 410,000 compounds, 4.5% hits; in the data active means activity change below about -60%; inconclusive means no clear call, values can overlap the other calls; inactive means above about -39%
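Screen run at 2 compound doses on HFFs infected with reporter HCMV, MOI 1 PFU/cell. Luciferase activity from cell lysates at 72 h post infection gave inhibition relative to buffer-only and Salinomycin wells.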
VACV Venus inh – vaccinia inhibition (Venus reporter); AID 720580; Vaccinia virus Venus reporter expression, fluorescence; Potency, µM (highest dose often 36.5 µM), for the others: at the highest dose activity change, negative = inhibition, actives largely listed as inhibitors; 330,000 compounds, 0.46% hits; calls by dose curve; tested in A549 cells; further: potency means the concentration at half of the fitted maximal effect; nearly all actives have a fitted effect of over 30% in size
HCV inh – HCV inhibition. Huh7.5.1 HCVcc-Cre infection, luciferase reporter, 44 h. Potency, µM (series often up to 41.8 µM), for the others: at the highest dose activity change, negative = inhibition, usual class: inhibitors. 340,000 compounds, 3.4% hits. AID 651820; active means well fitted inhibition curve with a large enough effect; inconclusive means small, poorly fitted or top-dose-only effect, or another doubt; inactive means no such curve, though single readings can be large or run the other way; further: potency means the concentration at half of the fitted maximal effect
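Seed cells (1,000/well) for 4 h; treat with compound and infect with HCVcc-Cre, moi about 0.5. Incubate 44 h, then detect luciferase activity.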
MARV entry inh – Marburg virus entry inhibition; Marburg virus pseudotyped entry inhibition, cell reporter; Potency, µM (highest dose often 37.8 µM), inactives show at the highest dose activity change, negative = inhibition, hits mostly inhibitors; 300,000 compounds, 1.8% hits; calls by dose curve; tested in HEK293 cells; further: potency means the concentration at half of the fitted maximal effect
Vaccinia mCherry – inhibitors of vaccinia virus infection (mCherry reporter signal). Vaccinia virus mCherry reporter infection, fluorescence. Potency, µM (titrated, usually from 36.5 µM), for the others: at the top dose activity change, negative = inhibition, usual class: inhibitors. 310,000 compounds, 0.63% hits. AID 720579; calls by dose curve; tested in A549 cells; further: potency means the concentration at half of the fitted maximal effect; nearly all actives have a fitted effect of over 35% in size
Lassa entry inh – blocks Lassa virus binding to or entry into cells; AID 540256; Lassa virus pseudotype entry inhibition, cell reporter; Potency, µM (series often up to 37.9 µM), for inactives: at the highest dose activity change, negative = inhibition, usual class: inhibitors; 300,000 compounds, 1.2% hits; calls by dose curve; tested in HEK293 cells; further: potency means the concentration at half of the fitted maximal effect; nearly all actives have a fitted effect of over 50% in size
* = called active by the depositor; i = inactive; ? = inconclusive; · = no result shown; ! = not active in a repeat; [ ] = remark or other dose. In the library only some 7.8% were active in any assay of this set; here they are far more common. On the % scale 0 is the no-effect control and ±100 the full control effect.

SMILES	HCMV antiviral	VACV Venus inh	HCV inh	MARV entry inh	Vaccinia mCherry	Lassa entry inh
COc1ccc(OC)c(-c2csc(NC(=O)Cc3ccccc3)n2)c1	23	?	?	?	?	?
COc1ccc(C2c3[nH]c4ccccc4c3CCN2C(=O)CCC2CCCC2)cc1 (centres undefined)	-82*	14%	·	·	-5%	?
CC(=O)c1cc(-c2ccc(F)cc2)n(CCC(=O)NCc2ccc(C)cc2)c1C	0	-10%	·	·	-13%	-2%[46.1 µM]
Clc1ccc(/C=C/c2ccc3ccccc3n2)cc1Cl	·	-25%	·	·	-11%	·
O=C(Nc1nc(-c2ccccc2)cs1)c1ccc(S(=O)(=O)N2CCc3ccccc32)cc1	-77*	?	10µM*	?	i	?
O=S(=O)(c1ccc(Br)cc1)c1nc(-c2cccs2)oc1SCc1ccccc1F	-9	-8%	·	-12%[46.1 µM]	-2%	-7%[46.1 µM]
CCOc1ccc(NC(=S)NNc2ccnc3cc(Cl)ccc23)cc1	54	-12%	3.2µM*	?	-4%	-1%
CCCN(C(=O)c1coc(=O)c2ccccc12)c1ccccc1C	-2	1%	·	?	-15%	?
O=C(c1cccc(S(=O)(=O)N2CCCCC2)c1)N1CCc2ccccc21	-72*	-19%	?	?	i	6%
O=C(OCc1cccs1)c1ccccc1NS(=O)(=O)c1ccc2c(c1)OCCO2	-16	-13%	8.9µM*	?	i	-25%
Cc1ccc(Cl)cc1NC(=O)Nc1cn(CC(C)C)c(=O)c2ccccc12	-12	14%	·	-5%[46.1 µM]	-11%	-18%[46.1 µM]
O=C(COc1ccc(Br)cc1)N1CCN(c2ccc([N+](=O)[O-])c(N3CCCCC3)c2)CC1	61	-19%	?	-1%	-21%	-1%
Cc1cccc(C)c1N=CN1c2ccccc2-n2cccc2C1CCc1ccccc1 (centres undefined)	4	·	·	·	·	·
CCC(C)S(=O)(=O)c1oc(-c2ccc(F)cc2)nc1S(=O)(=O)c1ccc(F)cc1 (centres undefined)	-100*	-27%	·	?	i	?
Cc1ccccc1-n1c(SCc2csc(Nc3ccccc3)n2)nnc1-c1cccnc1	-14	-26%	?	?	-3%	-18%
CCCCCCNC(=O)O[C@H]1Cn2c(=O)ccc(=O)n2[C@@H]2CN(S(=O)(=O)c3ccc(C)cc3)C[C@]12O	-89*	10µM*	·	·	?	·
COc1cccc(Cn2c(NCc3cccnc3)nc3c2c(=O)n(C)c(=O)n3C)c1	-26	?	5%	?	4.5µM*	?
C[C@@H](C(=O)NCC1CC1)[C@@H]1C[C@@]1(C)[C@@H](NC(=O)OCc1ccccc1)c1ccccc1	-9	-18%	0.56µM*	-18%	i	?
CCCOc1ccc(CNC(=O)c2ccc(C)c(-n3c(C)nc4cccnc43)c2)cc1	0	-7%	·	·	-3%	?
COc1cccc(-c2onc3ccc(C(C)=O)cc23)c1	-70*	·	?	·	·	·
COc1cc(Cl)c(NS(=O)(=O)c2ccc3[nH]c(=O)ccc3c2)c(OC)c1	26	-7%	·	·	-12%	-16%[46.1 µM]
Nc1n[nH]c(-c2ccccc2[N+](=O)[O-])n1	-96*	6%	26%	?	-11%	18%
CCCNS(=O)(=O)c1ccc(OCC(=O)N2CCN(Cc3ccccc3)CC2)cc1	-37	·	-14%	?	·	18µM*
O=C(N/N=C/c1cccnc1)c1cccc(Cl)c1	14	-18%	3%	1%[46.1 µM]	-14%	23%[46.1 µM]
O=C(NC1CCCCC1)[C@@H]1CC=C[C@@H]2CCN(Cc3ccc(Cl)c(Cl)c3)C(=O)[C@@H]21	·	-5%	·	·	-9%	·
SMILES	HCMV antiviral	VACV Venus inh	HCV inh	MARV entry inh	Vaccinia mCherry	Lassa entry inh
CCCSc1oc(-c2cccs2)nc1S(=O)(=O)c1ccc(C)cc1	-24	-20%	·	-9%[46.1 µM]	-14%	10%[46.1 µM]
CON1C(=O)C(=O)N(OC)C2CCCCCC21 (centres undefined)	71	-1%	6%	-11%	i	13%
COC(=O)c1ccccc1NC(=O)c1nc(S(=O)(=O)Cc2ccccc2)ncc1Cl	-110*	·	0%	·	·	·
CN(CCO)C(=O)c1cn(C2CCCN(Cc3cccc4ccccc34)C2)nn1 (centres undefined)	·	-6%	·	·	-6%	·
CN1Cc2sccc2C(c2ccc(O)c(O)c2)C1 (centres undefined)	·	·	·	16%	·	-8%
Cc1cc(C)cc(NC(=O)COc2ccc(C(=S)N3CCOCC3)cc2)c1	-62*	-8%	?	?	-8%	0%
Nc1ccc2ccc3cccc[n+]3c2c1	-25	18%	7.1µM*	-14%[46.1 µM]	3%	-10%[46.1 µM]
O=C(c1cc(-c2ccccc2)nn1-c1ccccc1)N1CCN(S(=O)(=O)c2c(F)cccc2F)CC1	-20	-12%	13µM*	18%	i	?
O=C(C[n+]1ccccc1Cl)c1ccc(Br)cc1	·	-14%	·	·	-13%	·
COc1ccccc1C1CN(CC(=O)N[C@H]2CCCCNC2=O)Cc2ccccc2O1 (some centres undefined)	·	6%	·	·	-15%	·
O=C(C1CCCCC1)N1CC(=O)N2[C@H](C1)[C@@H](c1ccc(Br)cc1)[C@@H]2CO	-8	·	·	·	·	·
CN1CCN(S(=O)(=O)c2cc(C(F)(F)F)ccc2Cl)CC1	17	4%	25%	21%	-19%	19%
O=C(C1CCCO1)N1CCN(C(=S)Nc2ccc(Cl)c(Cl)c2)CC1 (centres undefined)	-10	-29%	3%	?	?	10µM*
COc1cccc(/C=N/Nc2ccnc(=O)[nH]2)c1O	-94*	?	2.2µM*	?	0.79µM*	?
O=C(COc1ccc(S(=O)(=O)N2CCOCC2)cc1)N1CCCCCC1	-85*	0%	4%	27%[46.1 µM]	12%	-11%
NS(=O)(=O)c1ccc(CCNC(=O)CN2CCN(c3cccc(Cl)c3)CC2)cc1	-89*	?	?	?	?	-18%
C=CCN1c2ccccc2[C@]23CCC(=O)N(CCc4ccccn4)C2=NC(C(=O)OC)=C(C(=O)OC)[C@H]13	·	·	·	4%[14.2 µM]	·	·
COc1ccc(Cn2c(CCC(=O)NCc3ccc(Cl)cc3)nc3cccnc32)cc1	11	-10%	·	6%[46.1 µM]	-1%	5%[46.1 µM]
Cc1oc2c(c1C(=O)NCc1cccnc1)C(=O)c1ccccc1C2=O	·	0.56µM*	1.6µM*	·	?	·
CCCCn1c(=N)n(CCOc2ccc(C)cc2)c2ccccc21	-37	?	8%	?	14µM*	?
CCCCC(=O)Nc1ccc(C)c(S(=O)(=O)N2CCCCCC2)c1	-26	-16%	?	?	-11%	?
O=C1NC(=O)C(C2CCCCCC2)C(=O)N1	-66*	-13%	8%	15%[46.1 µM]	i	22%[46.1 µM]
